TGFb SMAD3 inh: TGF-b pathway inhibition; 410,000 compounds, 1.2% hits; HepG2 CAGA-GFP TGF-b/SMAD3 reporter, GFP fluorescence, 18 h; TGF-beta stimulated, 500 pg/mL final; Potency, µM (titrated, usually from 46.1 µM), for inactives: at the top dose activity, negative = inhibition, usual class: inhibitors; also: % is scaled to controls: 0 for no effect and ±100 for the full control effect; nearly all actives have a fitted effect of over 65% in size
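HEPG2 CAGA-GFP reporter cells (1000/well, DMEM with 1% FBS) received compounds, then recombinant TGF-beta at 500 pg/mL final for 18 hours at 37 degrees C. Per-cell GFP summed per well was normalised to unstimulated and stimulated DMSO controls before curve fitting.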
TDP1 cell CPT: growth inhibition of DT40 Tdp1-/-;hTDP1 cells with camptothecin (screen for TDP1 inhibitors); Potency, µM (series often up to 46.2 µM), without a hit: at the top dose activity change, negative = growth inhibition, hits mostly inhibitors; 420,000 compounds, 12% hits; AID 686979; chicken DT40 Tdp1-/-;hTDP1 cells + 20 nM CPT, ATP luminescence, 48 h; also: % is scaled to controls: 0 for no effect and ±100 for the full control effect; nearly all actives have a fitted effect of over 55% in size
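Cell growth measured by CellTiter-Glo luminescence after a minimum 48 h, 37 C compound exposure with 20 nM CPT in Tdp1-knockout DT40 cells stably expressing hTDP1, seeded 400/well; qHTS titration format.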
HepG2 viability: kills HepG2 cells in TGF-b inhibitor counter-screen | HepG2 CAGA-GFP viability, ATP luminescence, 18 h | Potency, µM (series often up to 46.1 µM), inactives show at the top dose activity change, negative = cytotoxicity, usual class: cytotoxic | 410,000 compounds, 0.76% hits
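HepG2 CAGA-GFP cells (1000/well, DMEM with 1% FBS) received compound, then TGF-beta at 500 pg/mL final, and were incubated 18 hours at 37 degrees C. Viability was read by CellTiter-Glo luminescence. Media-only wells were set as complete cell-killing and DMSO as no toxicity.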
HT1080 IDH1KD tx: kills HT-1080 cells with IDH1 knockdown; HT-1080 IDH1 knockdown viability, ATP luminescence, 48 h; 360,000 compounds, 2% hits; Potency, µM (series often up to 46.1 µM), for inactives: at the top dose activity, negative = toxicity, most hits filed as cytotoxic;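 also: 0% = DMSO wells and -100% = cell-free medium wells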
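Viability of IDH1-knockdown HT-1080 fibrosarcoma cells was assessed by CellTiter-Glo after 48 h at 37 °C with titrated compound; concentration-effect curves were classified by fit quality and response size.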
TDP1 cell noCPT: qHTS for Inhibitors of human tyrosyl-DNA phosphodiesterase 1 (TDP1): qHTS in cells in absence of CPT. AID 686978, 2013. 420,000 compounds, 15% hits. Potency, µM (highest dose often 46.2 µM), for inactives: at the top dose activity change, negative = growth inhibition, hits mostly inhibitors. DT40 Tdp1-/- hTDP1 cells, no CPT, ATP luminescence, 48 h; also: % is scaled to controls: 0 for no effect and ±100 for the full control effect; nearly all actives have a fitted effect of over 55% in size
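Seeded 400 DT40-hTDP1 cells/well (vehicle DMSO, no 20 nM CPT); pinned compounds; ≥48 hr at 37 °C; CellTiter-Glo luminescence as viability measure.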
HT1080NT lethal: kills 2HG-producing HT-1080-NT fibrosarcoma cells | 360,000 compounds, 1.6% hits | HT-1080-NT fibrosarcoma viability, CellTiter-Glo ATP luminescence, 48 h | Potency, µM (top dose mostly 46.1 µM), without a hit: top-dose activity, negative = less viability, usual class: cytotoxic;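 also: NT is the 2HG producing partner of a matched IDH1 knockdown line; 0% = DMSO-treated cells and -100% = media-only wells without cells; nearly all actives have a fitted effect of over 55% in size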
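750 cells/well, RPMI + 5% FBS; 2 h settle, compound pin-transfer, 48 h at 37 degrees C. CellTiter-Glo 10 min RT, luminescence. Normalized to DMSO and media-only wells.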
An asterisk follows results filed as active; ? = inconclusive; . = no result shown; ! = not active in a repeat; [ ] = another dose, or the depositor's remark. Sampled rows, rich in hits. Any-hit rate of the full collection: about 17%. Calls follow the shape of the dose curve; as a rule, active = well fitted curve in the direction sought with a large enough effect; inconclusive = small, poorly fitted or top-dose-only effect, or another doubt; inactive = no such curve, though single readings can be large; an effect the other way counts as inactive or inconclusive. Potency is read from the fitted curve at half-maximal effect.

SMILES	TGFb SMAD3 inh	TDP1 cell CPT	HepG2 viability	HT1080 IDH1KD tx	TDP1 cell noCPT	HT1080NT lethal
Cc1cc(N2CCN(C)CC2)nc2ccc(NC(=S)NCCCN3CCN(C)CC3)cc12	27%	?	-9%	-5%	?	-3%
COc1cccc(C2C(C(=O)c3ccc(C)o3)=C(O)C(=O)N2c2cc(C)on2)c1 (stereo unspecified)	5%	23µM*	0%	1%	?	0%
CN(C)c1ccc2nc3ccc(=[N+](C)C)cc-3sc2c1	10µM*	1.2µM*	7.9µM*!	21µM*	0.0073µM*	7.3µM*
CC(C)CN1CCC(=O)N([C@H](CO)Cc2ccccc2)CC1	12%	8%	2%	7%	-13%	16%
S=C1SCN(CCc2ccccc2)CN1CCc1ccccc1	?	?	-12%	-17%	18µM*	-6%
CCC(=O)Oc1ccc(C(=O)Nc2ccc3c(c2)C(=O)N(C2CCCCC2)C3=O)cc1	13%	21µM*	3%	?	15µM*	?
O=C(CCc1nc(-c2ccccc2F)no1)NCCN1CCN(Cc2ccccc2)CC1	?	18µM*	-11%	-9%	?	-2%
CCc1ccc(S(=O)(=O)c2cn(CC)c3cc(N4CCOCC4)c(F)cc3c2=O)cc1	-2%	15µM*	1%	.	?	.
Cc1nn(C)c(C)c1NS(=O)(=O)c1ccc(Cl)cc1	-2%	-27%	-1%	4%	-27%	6%
O=[N+]([O-])c1nccn1C1C=CC(O)C(CO)O1 (stereo unspecified)	.	-7%	.	2%	3%	0%
Cc1ccc2oc(C(=O)NCCCN3CCOCC3)c(C)c2c1	-21%	?	-14%	7%	?	0%
COc1ccccc1C(=O)Nc1ccc(NC(=O)c2cccs2)cc1	?	?	-23%	.	?	.
O=C(Nc1ccccc1)c1ccc2nc(-c3ccco3)c(-c3ccco3)nc2c1	-12%	21µM*	-21%	?	23µM*	?
O=C(CSc1ncnc2c1oc1ccccc12)N1CCN(c2ccccc2)CC1	-4%	?	-14%	2%	29µM*	5%
Cc1cccc2c1-c1sc(C(=O)NCc3ccc(Cl)cc3)cc1CO2	?	-29%	-33%	.	-17%	.
COc1ccc(NC(=O)C[C@@H]2C(=O)N(Cc3ccccc3)CC2(C)C)cc1	-6%	-26%	2%	0%	21µM*	3%
CCOC(=O)N1CCN(C2CCCN(C(=O)c3cccc(N(C)C)c3)C2)CC1 (stereo unspecified)	1%	-24%	2%	3%	?	4%
COc1cc(CNCc2ccc(OC)c(OC)c2OC)cc(OC)c1	-1%	18µM*	-29%	?	21µM*	0%
COc1ccccc1CNS(=O)(=O)c1ccc2c(c1)CC(C)N2C(C)=O (stereo unspecified)	1%	?	-10%	.	18µM*	.
COC(=O)C1=C(C(=O)OC)[C@]2([C@@H]3CC=CCN[C@@H](Cc4ccccc4)C(=O)N3Cc3ccccc3)C=C[C@H]1O2	?	18µM*	-23%	6%	12µM*	9%
CCc1cccc2c(C(=O)CN3C(=O)NC(C)(c4cccc5ccccc45)C3=O)c[nH]c12 (stereo unspecified)	?	?	-28%	15µM*	?	?
CC1C(=O)CCC2[C@]1(C)CCC1[C@]2(C)CC[C@@]2(C)C3CC(C)(C)CC[C@]3(C)CC[C@@]12C (stereo partly specified)	.	7%	.	.	-9%	.
CC(C)Oc1ccc(C(=O)N2CCC(c3nc4ccccc4s3)CC2)cc1	?	-30%	-30%	.	?	.
Cc1cc(Cl)ccc1C(O)c1ncc(-c2ccccc2C(F)(F)F)[nH]1 (stereo unspecified)	?	26µM*	-23%	?	15µM*	?
CNS(=O)(=O)c1cc(NC(=O)c2cnc(SC)n2-c2ccccc2)ccc1C	3%	?	-15%	5%	15µM*	2%
SMILES	TGFb SMAD3 inh	TDP1 cell CPT	HepG2 viability	HT1080 IDH1KD tx	TDP1 cell noCPT	HT1080NT lethal
Cc1cc(C)c(C#N)c(N2CCN(c3ccccc3F)CC2)n1	-2%	7%	-55%	1%	-8%	1%
COC(=O)c1ccc(NC(=O)COc2ccc(N(C)S(=O)(=O)c3ccc(C)cc3)cc2)cc1	-7%	16µM*	-2%	-1%	?	2%
O=C(/C=C/c1ccccc1)NC(=S)NNC(=O)Cc1cccs1	-26%	?	-10%	?	18µM*	?
CCC(CC)C(=O)N(C)c1c(C)nc2c(OCCOc3ccc(F)cc3)cccn12	?	21µM*	-40%	?	18µM*	-28%
O=C(NCc1ccc(C(F)(F)F)cc1)C1CC(c2cccc(F)c2)=NO1 (stereo unspecified)	-30%	?	-25%	0%	-28%	-1%
O=C(NCC1CCCO1)c1cc2n(n1)C(C(F)(F)F)CC(c1ccc(F)cc1)N2 (stereo unspecified)	-6%	-20%	-4%	8%	?	2%
COC(=O)[C@H]1C[C@H](OC(=O)Nc2c(C)noc2C)[C@@]2(O)CN(S(=O)(=O)c3ccc(C)cc3)CC2[C@H]1C(=O)OC (stereo partly specified)	3%	-22%	-4%	6%	?	14%
CC(=O)N1N=C(c2ccc(C)cc2)OC1c1cccnc1 (stereo unspecified)	20%	-2%	-11%	?	-23%	0%
CCOC(=O)c1c(C)c(C(=O)NCc2ccc(Cl)cc2)c(C)n1CC	13%	?	3%	.	26µM*	.
Cc1ccc(C(=O)NC(C)(COc2nonc2C)COc2nonc2C)cc1	3%	-30%	1%	-22%	?	7%
CCN(CC)S(=O)(=O)c1ccc(NC(=O)C2c3ccccc3Oc3ccccc32)cc1	-13%	23µM*	-10%	-20%	16µM*	-17%

Screens deposited in PubChem BioAssay by National Center for Advancing Translational Sciences (NCATS).
